Values without a mark were called inactive. The source made the active and inactive calls.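 Rule for the calls: active = inhibition at or above 50% relative to wild type and mutant plate controls; inactive = inhibition below 50%.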

This test can be described thus: inhibitors of Chlamydomonas gravitaxis, primary screen, whole organism, Chlamydomonas reinhardtii, WT vs cilia-less mutant, absorbance, 96-well (AID 463189).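 Note: 0% = wild type cc124 cells in DMSO and 100% = ciliumless bld1 mutant cells.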 Particulars: OD600 absorbance, 2 days, at 10 µM, hits give high values.
In the case of `CCOc1ccc(/C(O)=C2/C(=O)C(=O)N(CCN(C)C)C2c2ccccc2)cc1Cl` (centres undefined), the inhibition (usually the relative decrease from the control value, in per cent) was 2.01%. The figure for `O=CN1CCN(C(=O)CN2C(=O)c3ccccc3C2=O)CC1` is 15.5%; for `CC(C)Oc1ccc(Cc2c(O)nc(NCCCN(C)C)[nH]c2=O)cc1` it is 26.1%; for `CC(=O)c1c(C)c2c(n1CCN(C)C)CCCC2` it is -13.1%.

For `Cc1ccc(C2C(C(=O)c3cc4ccccc4o3)=C(O)C(=O)N2CCCN(C)C)cc1` (centres undefined), the inhibition is -1.22%. Then `COC(=O)c1ccc(=O)n(Cc2ccco2)c1`, with -14.2%; and `COc1ccc(OC)c(NC(=O)CSc2nnc(-c3ccco3)n2-c2ccc(C(=O)O)cc2)c1`, with 2.3%; and `Cn1c(NCCN2CCCCC2)cc(=O)n(C)c1=O`, with 9.26%. Take `N#CC1=C(N)NC(SCc2ccc(F)cc2)=C(C#N)C12CCCCC2`: the inhibition was -1.21%. Then `Cc1nc2oc(C(=O)c3ccc(Br)cc3)c(N)c2c2c1COC(C)(C)C2`, with 39.3%. Then `Cc1nnc2n(Cc3ccccc3)c(=O)c3c4c(sc3n12)CN(Cc1ccccc1)CC4`, with 31.3%; and `N#CCSc1nc2sc3c(c2c(=O)n1C1CCCCC1)CCCC3`, with -20.7%. Then `COc1cccc(/C=C2/CN(C)CC3=C2OC(N)=C(C#N)C3c2cccc(OC)c2)c1` (centres undefined), with 3.47%; and `Cc1noc(NS(=O)(=O)c2ccc(NC(=O)COc3ccccc3)cc2)c1C`, with 4.64%; and `COc1ccccc1-c1nnc2sc(COc3ccccc3)nn12`, with 5.33%. Regarding `CCc1nnc(NC(=O)CSc2nc(C)c3c(c2C#N)CCCC3)s1`, the inhibition is 9.29%. The figure for `Cn1c(=O)c2c(nc(SCCN3CCCCC3)n2Cc2ccc(Cl)cc2)n(C)c1=O` is 104% (active). The figure for `Cc1ccc(C(=O)C2=C(O)C(=O)N(c3ncccn3)C2c2cccc(Cl)c2)o1` (centres undefined) is 1.33%; for `COC(=O)C1=C(C)OC(N)=C(C#N)C1c1ccc(OC)c(OC)c1OC` (centres undefined) it is 42.2%; for `O=c1c(-c2ccc3c(c2)OCCO3)c(C(F)(F)F)oc2cc(O)cc(O)c12` it is 29.9%. On to `C=CCNc1nc(-c2ccc(O)c(C(N)=O)c2)cs1`, for which the inhibition was 22.9%. `C=CCOc1nc2c(c(=O)n(Cc3ccc(Cl)c(Cl)c3)c(=O)n2C)n1C`: the inhibition is -5.33%. With `S=c1nc(-c2ccccc2)[nH]n1-c1ccccc1`, the inhibition was -5.69%. Then `O=C(O)CC(NCc1ccco1)C(=O)OCC1CCCO1` (centres undefined), with 17.1%.

(Values after PubChem BioAssay.)
